Source: PubChem
Cardio protect: cardioprotection against H2O2-induced cell death, primary screen, uHTS, H9c2 cells, ATPLite luminescence; protection from H2O2 cell death, % at 20 µM; H9c2 cardiomyocytes, H2O2 injury protection, 2 h; 0.63% of 360,000 active;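 active = compounds giving at least 50% protection of heart cells from peroxide-induced death in the single-dose screen, raw or plate-pattern-corrected value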;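 also: 0% = DMSO wells with peroxide and 100% = DMSO wells without peroxide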
TAG inh: inhibitors of triacylglycerol accumulation, primary screen, cell-based, uHTS, fluorescence, H9c2; H9c2 cells, Nile Red lipid (TAG) fluorescence; cells loaded with 200 µM oleic acid; inhibition, % at 12.5 µM; 0.66% of 230,000 active; AID 651582, 2012;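 active = pattern-corrected inhibition of lipid staining of at least 50% with the nuclear-stain viability signal not falling by more than 50%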;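 also: 0% = DMSO wells and 100% = triacsin C control wells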
SKN-1 inh: suppressors of acrylamide-induced Pgst-4::GFP reporter in worms, primary screen, SKN-1 inhibitor project, whole organism, uHTS, GFP/RFP fluorescence ratio, strain VP596; C. elegans VP596 Pgst-4::GFP/RFP ratio, 24 h; inhibition, % at 21.8 µM; 0.49% of 360,000 active; AID 624304, 2012;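 active = interference check ratio from 0.5 to 1.5 plus GFP to RFP signal ratio inhibition reaching or exceeding a fixed threshold, cut at about 30% in these data, passing the limit was not always enough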
CRFBP-R2 agonist: agonists of CRF-BP/CRF-R2 complex, primary screen, cell-based, HEK293, calcium dye fluorescence, uHTS. CRF-binding protein / CRF receptor 2 complex (human). calcium dye fluorescence (FLIPR); percent of saturating CRF peptide response. activation, % at 13.2 µM. 0.46% of 350,000 active. AID 588473, 2011;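 active = activation of at least 50%, plus an integration ratio under a set limit after plate pattern correction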;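 also: plate controls were neutral control wells without compound for no effect and CRF at EC100 for full effect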
CRFBP-R2 block: antagonists of CRF-BP/CRF-R2 complex, primary screen, cell-based, HEK293, calcium dye fluorescence, uHTS | inhibition, % at 11.8 µM | 0.59% of 350,000 active | CRF-induced calcium fluorescence;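 active = inhibition of the ligand-induced calcium signal above about 50% at the single tested concentration, limit read from the data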
iPSC survival up: enhancers of single-cell hiPSC survival, primary screen, ATPlite luminescence | 100% = ROCK inhibitor wells, 0% = DMSO | survival enhancement, % at 20 µM | 0.044% of 360,000 active | AID 602274, 2012; in the data active = survival enhancement above about 18%;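 also: cells exposed to compounds for 16 hours before the ATP read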
TAG conf: triacylglycerol accumulation inhibitors, retest, confirmation, cell-based, single concentration, Nile Red fluorescence, H9c2; 71% of 990 active; H9c2 lipid accumulation; cells loaded with 200 µM oleic acid; shares compounds with TAG inh; inhibition, % at 12.5 µM;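 active = mean inhibition across replicates of 40% or more; inactive = mean inhibition below 40%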;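 also: plate controls were DMSO only wells for no effect and Triacsin C treated wells for full effect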
The depositor's hits bear a star; / = not tested or not shown. An excerpt weighted towards active compounds, which were near 2.5% of everything screened.

SMILES | Cardio protect | TAG inh | SKN-1 inh | CRFBP-R2 agonist | CRFBP-R2 block | iPSC survival up | TAG conf
O=C(NCCCCCCCN1CCCCCCC1)C(C1CCCCC1)C1CCCCC1 | -16.5 | 69.9* | 6.8 | -1.3 | -16.5 | 1.5 | 50.6*
CCOC(=O)/C(=N\Nc1ccc(Cl)cc1)c1csc(Nc2ccccc2)n1 | 3.3 | 75.4* | -8.9 | 2.9 | -25.8 | 2.8 | 68.8*
Cc1ccc(NS(=O)(=O)c2ccc(-c3coc(C)n3)cc2)c(Cl)c1 | -9.1 | -6.0 | 6.6 | -0.9 | 1.5 | -0.3 | /
COc1ccc(CNC(=O)C[C@H]2C[C@H](C(=O)N3CCCCC3)[C@@]3(CCc4ccccc4)c4[nH]c5ccc(Cl)cc5c4CCN3C2=O)cc1OC | -7.7 | 53.0* | 7.5 | -0.8 | 1.2 | 0.2 | 84.3*
CCC(C)(C)NC(=O)C(c1ccccc1F)N(Cc1ccco1)C(=O)c1csnn1 (stereo not drawn) | 5.1 | 53.2* | -8.8 | -3.0 | 14.7 | 2.6 | 19.4
O=c1c2ccccc2oc2c1ccc1ccccc12 | -11.0 | -13.4 | 27.4 | -1.7 | -6.2 | 1.1 | /
O=C(CCC(=O)N1CCOc2ccc(Cl)cc21)NCCCN1CCC(Cc2ccccc2)CC1 | -11.3 | 90.1* | 1.4 | 0.5 | -24.2 | -4.5 | 61.6*
O=C(NCc1nnnn1-c1ccc(F)cc1)c1ccc([N+](=O)[O-])o1 | -17.4 | 64.9* | 2.3 | -0.5 | 15.3 | -0.2 | 81.7*
O=C1OCCC1Sc1nc2cc(Cl)ccc2s1 (stereo not drawn) | -4.4 | / | -3.1 | -0.7 | 37.6 | -0.5 | /
N#C/C(=C\c1ccc(O)cc1)c1nc2ccccc2o1 | -4.8 | 4.5 | 2.7 | 23.2 | 3.4 | 0.6 | /
COc1ccc(CNC(=O)Nc2ccc3c(c2)c(=O)n(C)n3Cc2cccc(C(F)(F)F)c2)cc1 | -6.7 | -38.3 | 2.2 | / | / | -1.5 | /
COc1cc(OC)c2c(-c3ccccc3)cc(=O)oc2c1C(CCN1CCCCC1)c1ccc(N(C)C)cc1 (stereo not drawn) | -25.6 | 68.3* | 2.9 | 7.9 | -22.2 | -2.8 | 55.3*
CC1(C(=O)NCc2ccco2)Cc2c(-c3cccc(C(F)(F)F)c3)ccnc2O1 (stereo not drawn) | 2.6 | 54.3* | 0.8 | / | / | -1.6 | 46.0*
CCOc1ccc(S(=O)(=O)N(CC(=O)NCc2ccncc2)c2ccc(C)cc2)cc1 | 1.8 | / | 12.3 | -0.8 | -6.3 | -0.4 | /
NC(=O)c1ccccc1N/C=C/C(=O)c1ccco1 | -1.4 | 7.4 | -3.6 | -1.9 | -21.6 | -1.7 | /
Cc1n[nH]c(C)c1CCC(=O)N/N=C/c1cccs1 | 5.3 | 2.6 | -9.7 | -0.4 | 0.3 | -0.7 | /
CCC(C)(C)NC(=O)C(c1ccc(OC)cc1)N(Cc1cccs1)C(=O)CCC(=O)Nc1cc(C)on1 (stereo not drawn) | 9.5 | 71.6* | -4.6 | -1.9 | -8.4 | -2.7 | 67.9*
Cc1ccc(-c2cc(C(F)F)n3ncc(C(=O)N4CCCc5ccccc54)c3n2)cc1 | -10.3 | 60.2* | 20.2 | 0.7 | -12.7 | 3.7 | 29.9
O=C1CCCC2=C1C1(CCCC1)N=C(Nc1nc3cc(-c4ccccc4)ccc3o1)N2 | -17.7 | 62.4* | 8.8 | / | / | -1.8 | 70.8*
Clc1ccc(-c2noc(/C=C/c3ccccc3)n2)cc1 | -5.4 | -13.3 | 1.2 | 7.8 | 15.0 | -0.5 | /
NC(Cc1ccc(C(F)(F)F)cc1)c1csc(Nc2ccc(C(=O)NCCCO)cn2)n1 (stereo not drawn) | 14.6 | 57.5* | 4.5 | / | / | -1.6 | 38.4
CN(C)CCNc1ccc(CO)c2sc3ccc(O)cc3c(=O)c12 | 14.2 | 112.1 | -13.2 | -5.2 | 26.2 | -6.0 | /
CCOC(=O)C1=C[C@@H](c2ccccc2)N(S(=O)(=O)c2ccc(C)cc2)[C@H]1c1ccccc1Cl | -1.0 | / | -19.0 | / | / | 1.1 | /
CCOC(=O)C1CCN(C(=O)C2(NC(=O)Nc3ccccc3Cl)CCCCC2)CC1 | -3.0 | 70.4* | -20.8 | -1.8 | 29.2 | -1.5 | 38.4
CCCC(=O)Nc1nc2ccc(NC(=O)c3ccccc3F)cc2s1 | 25.8 | 52.2* | -23.0 | -8.0 | 11.9 | -0.2 | 81.5*
SMILES | Cardio protect | TAG inh | SKN-1 inh | CRFBP-R2 agonist | CRFBP-R2 block | iPSC survival up | TAG conf
CC1CC(C)CN(S(=O)(=O)c2ccc(NC(=O)CN3C(=O)NC(C)(c4ccccc4)C3=O)cc2)C1 (stereo not drawn) | 0.9 | 12.1 | 5.3 | 1.8 | 1.3 | -0.6 | /
Cc1nn(-c2ccccc2)c2c1CC(=O)Nc1ccccc1-2 | -0.7 | 73.9* | 12.7 | -1.5 | -22.4 | 4.8 | 86.9*
CCc1cc2ccc(C)cc2nc1SCC(=O)Nc1cc(OC)c(OC)cc1C(=O)O | 21.4 | / | -3.5 | 1.3 | 38.6 | -1.2 | /
CNC(=O)c1c(NC(=O)c2ccc(S(=O)(=O)N3CCCCC3)cc2)sc2c1CCN(C(C)C)C2 | -1.5 | -9.0 | -6.2 | 45.3 | -67.1 | 0.5 | /
CCC(C)(C)NC(=O)C(c1ccc(OC)cc1)N(CC1CCCO1)C(=O)CCC(=O)Nc1cc(C)on1 (stereo not drawn) | -0.3 | 57.0* | -16.4 | -5.3 | 13.6 | -0.6 | 40.8*
COc1ccc(Cc2n[nH]c(=S)o2)cc1 | -4.5 | 55.5* | -12.6 | -0.4 | -11.4 | -0.7 | 3.0
CC1(C(=O)NCc2ccccc2)Cc2c(-c3cccc(C(N)=O)c3)ccnc2O1 (stereo not drawn) | 7.7 | 54.7* | 1.9 | / | / | -0.7 | 60.4*
O=C(NC(=S)N(Cc1ccccc1)Cc1ccccc1)C1CCCCC1 | -1.5 | 53.7* | 6.8 | 1.5 | -11.1 | 1.8 | -0.5
CCCc1nc2ccc(Br)cn2c1Cc1cccc(Cl)c1 | -6.8 | / | 4.9 | / | / | -1.2 | /
CCC(=O)NC(Nc1sc2c(c1C(=O)OC)CCCC2)(C(F)(F)F)C(F)(F)F | 1.5 | 51.3* | -11.0 | -1.7 | -5.6 | -1.2 | 25.9
CN(C)CCCn1c(SCC(=O)Nc2nc(-c3cccc(Br)c3)cs2)nc2ccccc2c1=O | -28.1 | 79.1* | 7.7 | 0.0 | -12.8 | -0.9 | 66.7*
CCOc1ccc(C(=O)CN2CCN(S(=O)(=O)c3ccc(OC)cc3)CC2)cc1 | -15.0 | -9.4 | 11.4 | -0.7 | 6.1 | -1.5 | /
